Numbering of substitutions follows the chain as printed.
Tests used:
Experiment in all cases: protein-binding microarray (PBM); PBM: ~300 nM protein, 6 mM HEPES pH 7.8, 80 mM KCl, 0.5 mM EDTA, 0.5 mM EGTA, 6% glycerol, 35 ng/ul poly-dIdC, 1% milk, 1 h, room temperature; Ap Aiptasia and Nv Nematostella (sea anemones) / Co Capsaspora / Aq Amphimedon (sponge) / Dm Drosophila / Hu human; RHD is the Rel homology domain; high values mean tight binding
Conditions in all cases: dsDNA, one strand shown
[1] = target: T1, GST-Ap-NF-kB RHD (Exaiptasia pallida (Aiptasia), UniProt A0A913YAJ5 2-422)
T1 sequence: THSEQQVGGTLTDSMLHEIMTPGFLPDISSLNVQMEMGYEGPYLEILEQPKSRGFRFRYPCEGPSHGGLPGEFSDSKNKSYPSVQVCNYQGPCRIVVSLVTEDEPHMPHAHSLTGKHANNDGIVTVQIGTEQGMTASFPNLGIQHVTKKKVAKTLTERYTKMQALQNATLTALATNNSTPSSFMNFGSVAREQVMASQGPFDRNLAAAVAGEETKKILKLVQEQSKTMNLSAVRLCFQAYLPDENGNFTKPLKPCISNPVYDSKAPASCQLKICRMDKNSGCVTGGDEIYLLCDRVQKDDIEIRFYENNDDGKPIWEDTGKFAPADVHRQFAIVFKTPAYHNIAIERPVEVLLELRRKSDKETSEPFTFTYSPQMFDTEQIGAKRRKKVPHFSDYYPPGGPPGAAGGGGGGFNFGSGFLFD

[2] = target: T2, GST-Nv-NF-kB (Cys allele) (Nematostella vectensis, UniProt E5G601 2-411)
T2 sequence: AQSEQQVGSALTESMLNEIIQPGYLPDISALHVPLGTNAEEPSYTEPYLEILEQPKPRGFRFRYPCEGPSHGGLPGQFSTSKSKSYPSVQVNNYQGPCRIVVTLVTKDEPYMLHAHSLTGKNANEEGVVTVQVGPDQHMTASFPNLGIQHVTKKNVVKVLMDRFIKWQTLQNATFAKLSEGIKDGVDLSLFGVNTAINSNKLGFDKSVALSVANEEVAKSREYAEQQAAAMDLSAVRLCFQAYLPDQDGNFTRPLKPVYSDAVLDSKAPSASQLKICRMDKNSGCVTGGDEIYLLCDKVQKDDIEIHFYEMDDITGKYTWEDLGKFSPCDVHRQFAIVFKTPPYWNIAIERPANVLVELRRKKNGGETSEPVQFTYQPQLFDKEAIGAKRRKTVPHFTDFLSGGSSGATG

[3] = target: T3, GST-Nv-NF-kB (Ser allele) (Nematostella vectensis, UniProt A7UNT2 2-411)
T3 sequence: T2 sequence with Q21R, C66S, S207N, E215Q, V217A, E225K, A268E, D399E

[4] = target: T4, GST-Co-NF-kB (Capsaspora owczarzaki, UniProt F1ARL5 200-546)
T4 sequence: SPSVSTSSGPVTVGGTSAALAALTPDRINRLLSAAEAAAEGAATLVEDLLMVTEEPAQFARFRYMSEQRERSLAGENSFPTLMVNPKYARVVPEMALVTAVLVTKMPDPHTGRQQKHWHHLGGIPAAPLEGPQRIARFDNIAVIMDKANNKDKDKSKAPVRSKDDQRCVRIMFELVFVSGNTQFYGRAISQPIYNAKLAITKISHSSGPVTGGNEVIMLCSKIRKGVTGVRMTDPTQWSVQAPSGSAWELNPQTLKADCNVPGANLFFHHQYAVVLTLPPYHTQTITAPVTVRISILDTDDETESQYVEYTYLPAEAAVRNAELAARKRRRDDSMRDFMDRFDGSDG

[5] = target: T5, GST-Aq-NF-kB (Amphimedon queenslandica, UniProt A9Y5G7 2-389)
T5 sequence: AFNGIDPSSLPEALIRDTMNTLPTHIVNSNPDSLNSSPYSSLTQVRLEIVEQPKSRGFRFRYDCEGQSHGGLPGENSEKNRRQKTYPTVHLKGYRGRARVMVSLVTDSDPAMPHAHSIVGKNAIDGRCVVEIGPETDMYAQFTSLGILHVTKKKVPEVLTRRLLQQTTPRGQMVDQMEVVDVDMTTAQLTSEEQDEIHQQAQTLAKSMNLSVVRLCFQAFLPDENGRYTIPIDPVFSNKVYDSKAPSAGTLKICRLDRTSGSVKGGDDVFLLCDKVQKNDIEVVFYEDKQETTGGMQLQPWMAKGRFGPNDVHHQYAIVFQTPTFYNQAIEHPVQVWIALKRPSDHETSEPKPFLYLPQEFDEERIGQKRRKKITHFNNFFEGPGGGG

[6] = target: GST-Hu-p50 (Homo sapiens, UniProt P19838 7-356)
GST-Hu-p50, sequence (P19838 7-356): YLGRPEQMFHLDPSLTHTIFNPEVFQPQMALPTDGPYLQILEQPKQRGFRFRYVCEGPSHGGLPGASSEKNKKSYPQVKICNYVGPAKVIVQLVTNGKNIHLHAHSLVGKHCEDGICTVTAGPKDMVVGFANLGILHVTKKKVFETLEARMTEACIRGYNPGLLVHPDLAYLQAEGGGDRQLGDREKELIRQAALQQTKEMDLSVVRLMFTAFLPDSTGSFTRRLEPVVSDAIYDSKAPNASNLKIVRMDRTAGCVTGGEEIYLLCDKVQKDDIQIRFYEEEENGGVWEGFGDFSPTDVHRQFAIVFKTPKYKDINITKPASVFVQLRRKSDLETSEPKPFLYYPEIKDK

[7] = target: T6, GST-Dm-Relish (Drosophila melanogaster, UniProt Q94527 99-473)
T6 sequence: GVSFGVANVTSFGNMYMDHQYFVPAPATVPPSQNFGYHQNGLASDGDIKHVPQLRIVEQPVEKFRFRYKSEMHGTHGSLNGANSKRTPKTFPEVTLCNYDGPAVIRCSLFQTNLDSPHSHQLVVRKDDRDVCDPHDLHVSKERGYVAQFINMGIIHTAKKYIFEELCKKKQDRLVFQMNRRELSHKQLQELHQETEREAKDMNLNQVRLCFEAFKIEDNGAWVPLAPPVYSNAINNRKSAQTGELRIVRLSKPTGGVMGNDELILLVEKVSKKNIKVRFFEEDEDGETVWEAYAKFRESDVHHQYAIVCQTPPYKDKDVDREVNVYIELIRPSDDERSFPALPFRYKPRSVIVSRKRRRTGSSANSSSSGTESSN

Row | Sequence | binding signal [1] [z-score] | binding signal [2] [z-score] | binding signal [3] [z-score] | binding signal [4] [z-score] | binding signal [5] [z-score] | binding signal [6] [z-score] | binding signal [7] [z-score]
1 | CCGATTAACATCAAACTGGGAAATGATGTTAATCGGGTCTTGATTCGCTTGACGCTGCTG | 1.13 | 2.35 | 1.79 | 2.64 | 1.06 | 1.62 | 
2 | CCGATTAACATCAAATTTCCCGTTGATGTTAATCGGGTCTTGATTCGCTTGACGCTGCTG | 3.33 | 5.71 | 5.5 | 4.13 | 5.53 | 4.24 | 3.24
3 | CCGATTAACATCAAACTTCCCCATGATGTTAATCGGGTCTTGATTCGCTTGACGCTGCTG | 6.34 | 7.12 | 7.9 | 7.04 | 6.28 | 5.87 | 5.5
4 | CCGATTAACATCAGAGTTTCCCCTGATGTTAATCGGGTCTTGATTCGCTTGACGCTGCTG | 7.08 | 8.35 | 9.96 | 7.72 | 6.33 | 6.14 | 4.61
5 | CCGATTAACATCAGGGGGAAAAATGATGTTAATCGGGTCTTGATTCGCTTGACGCTGCTG | 6.66 | 7.33 | 9.96 | 11.6 | 5.88 | 7.07 | 4.64
6 | CCGATTAACATCAGGGGAAAGACTGATGTTAATCGGGTCTTGATTCGCTTGACGCTGCTG | 4.98 | 6.57 | 7.06 | 4.97 | 5.51 | 4.9 | 6.16
7 | CCGATTAACATCAAGGGGAATAATGATGTTAATCGGGTCTTGATTCGCTTGACGCTGCTG | 5.34 | 8.01 | 8.1 | 7.2 | 5.64 | 5.62 | 4.17
8 | CCGATTAACATCAGCTTCCCCCCTGATGTTAATCGGGTCTTGATTCGCTTGACGCTGCTG | 5.3 | 4.97 | 5.68 | 7.68 | 4.55 | 4.95 | 4.2
9 | CCGATTAACATCAGGGAATTGGATGATGTTAATCGGGTCTTGATTCGCTTGACGCTGCTG | 2.15 | 3.52 | 3.84 | 1.88 | 2.8 | 1.84 | 
10 | CCGATTAACATCAGAGTGGGAAATGATGTTAATCGGGTCTTGATTCGCTTGACGCTGCTG | 1 | 2.45 | 1.89 | 2.83 | 1.64 | 2.27 | 
11 | CCGATTAACATCAAAATCCCGGGTGATGTTAATCGGGTCTTGATTCGCTTGACGCTGCTG | 3.32 | 2.32 | 2.26 | 1.42 | 3.23 | 3.3 | 6.58
12 | CCGATTAACATCAGATAATCCCCTGATGTTAATCGGGTCTTGATTCGCTTGACGCTGCTG | 8.1 | 8.93 | 9.43 | 4.09 | 7.45 | 6.48 | 6.59
13 | CCGATTAACATCAGGGGAATAACTGATGTTAATCGGGTCTTGATTCGCTTGACGCTGCTG | 6.5 | 8.18 | 7.95 | 7.09 | 6.98 | 5.61 | 9.39
14 | CCGATTAACATCAAGCATTTCCCTGATGTTAATCGGGTCTTGATTCGCTTGACGCTGCTG | 2.4 | 4.4 | 4.14 | 2.36 | 3.63 | 2.72 | 
15 | CCGATTAACATCATCAGTTTCCCTGATGTTAATCGGGTCTTGATTCGCTTGACGCTGCTG | 2.11 | 3.16 | 4.41 | 2.69 | 2.58 | 1.61 | 
16 | CCGATTAACATCAGGGGCAGGGATGATGTTAATCGGGTCTTGATTCGCTTGACGCTGCTG | 2.32 | 1.46 | 1.47 | 1.59 | 2.02 | 2.01 | 
17 | CCGATTAACATCACCGTCCCCCCTGATGTTAATCGGGTCTTGATTCGCTTGACGCTGCTG | 4.94 | 4.43 | 4.21 | 5.1 | 4.34 | 4.08 | 4.4
18 | CCGATTAACATCAGGGGAGTGGATGATGTTAATCGGGTCTTGATTCGCTTGACGCTGCTG | 3.01 | 2.86 | 3.98 | 1.84 | 2.85 | 2.9 | 
19 | CCGATTAACATCAGGCTATTCCCTGATGTTAATCGGGTCTTGATTCGCTTGACGCTGCTG | 1.73 | 2.68 | 1.67 | 1.6 | 3.74 | 1.4 | 
20 | CCGATTAACATCATATTTTCCCATGATGTTAATCGGGTCTTGATTCGCTTGACGCTGCTG | 2.18 | 4.42 | 5.61 | 4.34 | 2.52 | 4.15 | 
21 | CCGATTAACATCAGGGGGACTACTGATGTTAATCGGGTCTTGATTCGCTTGACGCTGCTG | 6.49 | 4.44 | 4.46 | 4.53 | 5.25 | 4.55 | 6.39
22 | CCGATTAACATCAATTTTCCCCCTGATGTTAATCGGGTCTTGATTCGCTTGACGCTGCTG | 7.68 | 8.57 | 11.2 | 12 | 6.79 | 7.47 | 4.81
23 | CCGATTAACATCAAAATTACCCATGATGTTAATCGGGTCTTGATTCGCTTGACGCTGCTG | 2.8 | 4.69 | 4.25 | 2.84 | 4.84 | 4.15 | 4.11

— paper PMC5700166
